A selection: hits, their analogues and other compounds. The true share with any hit is near 9.2%.
SMN2 splice enh: qHTS Assay for Enhancers of SMN2 Splice Variant Expression; AID 1458, 2008; HEK293 SMN2-luciferase splicing reporter, luminescence, 30-36 h; Potency, µM (highest dose often 46.1 µM), inactives show at the top dose activity change, positive = activation, hits mostly activators; 2.8% of 210,000 active; further: % of control where 0% means no effect; nearly all actives have a fitted effect of over 55% in size
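qHTS luciferase splicing reporter: luminescence rises when SMN2 exon 7 is included in transfected HEK293 cells. Compound exposure lasted 30-36 h at 37C, with 4.5 mM final sodium butyrate as control, followed by a ONE-Glo read.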
ELG1 repair inh: qHTS screen for small molecules that inhibit ELG1-dependent DNA repair in human embryonic kidney (HEK293T) cells expressing luciferase-tagged ELG1. HEK293T ELG1-luciferase reporter, luminescence, 16 h; DNA damage induced by 5-fluorouridine. Potency, µM (titrated, usually from 46.1 µM), for the others: at the top dose activity change, negative = inhibition, most hits filed as inhibitors. 2.3% of 330,000 active; further: on the % scale 0 is the no-effect control and ±100 the full control effect; nearly all actives have a fitted effect of over 55% in size
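Step one: seed 2,000 cells per well. Step two: pin-transfer compound or DMSO alongside 5-fluorouridine. Step three: incubate 16 hr, 37 °C, 5% CO2. Step four: add ONE-Glo, wait 30 min, read luminescence.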
NPC1 prom act: qHTS Assay for NPC1 Promoter Activators; Huh7 NPC1 promoter luciferase reporter, 24 h; Potency, µM (titrated, usually from 9.22 µM), for the others: top-dose activation, hits mostly activators; 2.4% of 320,000 active; further: % of control where 0% means no effect; nearly all actives have a fitted effect of over 60% in size
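Cells: Huh7 expressing luciferase under the NPC1 promoter, 1500/well. Seeded 2 h, compound added, incubated 24 h at 37 °C. Luciferase reagent, 10 min ambient, then luminescence.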
FLuc modulator: qHTS profiling assay for firefly luciferase inhibitor/activator using purifed enzyme and Km concentrations of substrates (counterscreen for miR-21 project). Luciferin 4-monooxygenase (Photinus pyralis), P08659. purified FLuc, Km substrates, luminescence inhibition. Potency, µM (series often up to 57.5 µM), without a hit: at the top dose activity change, negative = inhibition, usual class: inhibitors. 6.9% of 360,000 active. AID 588342, 2011;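 further: plate controls were vehicle for no effect and reference inhibitor for full effect; nearly all actives have a fitted effect of over 55% in size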
Target sequence (P08659 whole entry, looked up): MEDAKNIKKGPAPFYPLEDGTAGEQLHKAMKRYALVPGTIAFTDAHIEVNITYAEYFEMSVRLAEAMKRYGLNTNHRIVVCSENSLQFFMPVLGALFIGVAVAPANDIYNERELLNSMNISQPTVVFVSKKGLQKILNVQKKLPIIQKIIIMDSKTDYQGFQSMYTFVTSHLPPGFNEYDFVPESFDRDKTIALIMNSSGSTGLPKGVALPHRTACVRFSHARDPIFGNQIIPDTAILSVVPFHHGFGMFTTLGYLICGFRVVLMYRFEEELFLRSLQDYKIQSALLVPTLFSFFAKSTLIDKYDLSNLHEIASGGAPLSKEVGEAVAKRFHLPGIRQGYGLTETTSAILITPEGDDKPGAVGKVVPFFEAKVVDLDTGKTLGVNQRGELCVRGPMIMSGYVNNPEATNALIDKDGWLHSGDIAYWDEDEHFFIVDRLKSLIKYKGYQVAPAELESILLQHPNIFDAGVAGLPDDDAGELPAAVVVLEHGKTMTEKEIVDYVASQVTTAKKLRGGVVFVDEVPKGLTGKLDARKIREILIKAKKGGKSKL
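Purified P. pyralis luciferase (10nM final) with 10uM D-luciferin and 10uM ATP (Km levels) in 50mM Tris acetate pH 7.5, 10mM Mg acetate, 0.01% Tween-20, 0.05% BSA; qHTS 6-point titration, ~60 µM downward; luminescence read.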
ELG1 genotoxic: qHTS screen for small molecules that induce genotoxicity in human embryonic kidney (HEK293T) cells expressing luciferase-tagged ELG1 | Potency, µM (highest dose often 46 µM), inactives show at the highest dose activity change, positive = activation, hits mostly activators | HEK293T ELG1-luciferase reporter, luminescence, 16 h | 1.3% of 330,000 active; further: % of control where 0% means no effect; nearly all actives have a fitted effect of over 60% in size
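After overnight (16 hr) compound treatment at 37 °C, ELG1-luciferase HEK293T cells were lysed with ONE-Glo; luminescence quantified 30 min later at room temperature.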
Rab9 promoter act: qHTS Assay for Rab9 Promoter Activators. Huh7 Rab9 promoter-luciferase reporter, luminescence, 24 h. Potency, µM (series often up to 9.22 µM), without a hit: at the highest dose activation, negative = inhibition, usual class: activators. 2.8% of 320,000 active; further: % of control where 0% means no effect; nearly all actives have a fitted effect of over 60% in size
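Measured in stably transfected Huh7 cells bearing a Rab9 promoter–luciferase construct: 24 h compound treatment at 37 °C, followed by luminescence detection.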
* marks the source's active call; other numbers are inactive results; u = inconclusive; x = not tested or not shown. The call rests on the fitted dose curve; in most records, active means well fitted curve in the direction sought with a large enough effect; inconclusive means small, poorly fitted or top-dose-only effect, or another doubt; inactive means no such curve, though single readings can be large; an effect the other way counts as inactive or inconclusive. Potency means the concentration at half of the fitted maximal effect.

SMILES | SMN2 splice enh | ELG1 repair inh | NPC1 prom act | FLuc modulator | ELG1 genotoxic | Rab9 promoter act
NC(=O)COc1ccc2cc(-c3ccc(F)cc3)c(=O)oc2c1 | x | u | u | -18% | u | u
CC(=O)Nc1ccc(NC(=O)C(C)OC(=O)CCSc2ccccc2Cl)cc1 (stereo not given) | x | 3% | x | x | 1% | x
COc1ccc(OCC(=O)N/N=C2\CCCc3ccccc32)cc1 | x | 15% | 8% | 19µM* | 1% | 6%
Cc1ccc(NC(=O)CSc2ccccc2)cc1S(=O)(=O)N1CCOCC1 | x | -9% | -2% | 2% | 1% | 1%
O=C(NCCc1ccccc1)c1ccc2c(c1)S(=O)(=O)N=C1CCCCCN12 | x | u | 11% | x | 4% | 0%
O=c1c(=O)n(-c2ccc(F)c(F)c2)ccn1Cc1ccc(F)cc1Cl | x | x | x | 2% | x | x
CN(C)c1nc(OCCNC(=O)Nc2ccc(Cl)cc2)nc(N(C)C)n1 | -9% | 7.3µM* | -5% | -3% | -8% | -3%
O=C(Nc1cc(C(F)(F)F)ccc1Cl)c1cc(-c2cccs2)nc2ccccc12 | -3% | x | x | 5% | x | x
COc1ccccc1N(C)S(=O)(=O)c1ccc(C(=O)Nc2ncc(C)s2)cc1 | x | u | -2% | x | -10% | -1%
C/C(=N/Nc1nc(C)c(C)s1)c1cccc([N+](=O)[O-])c1 | x | -8% | u | 12µM* | u | u
Cc1cc2nc(N)sc2cc1C | u | x | x | 9.5µM* | x | x
Cc1ccc(NC2=Nc3ccccc3CS2)cc1 | x | u | 0.32µM* | 0.48µM* | u | 0.32µM*
Cc1csc(NC(=O)c2c(-c3c(Cl)cccc3Cl)noc2C)n1 | -16% | -19% | -2% | -1% | 1% | -2%
Cc1ccc(C(=O)NCCCc2ccccc2)c(Cl)c1 | x | u | 2.5µM* | 8.5µM* | u | 2.2µM*
O=C(NN=C1CCN(Cc2ccccc2)CC1)c1ccccc1O | x | 12% | -2% | 24µM* | 4% | 3%
CC(C)c1nn2c(=O)cc(COC(=O)c3ccc(NC(=O)c4ccccc4Cl)cc3)nc2s1 | x | x | x | -2% | x | x
O=C(NCc1ccc2c(c1)OCO2)c1nn2cccnc2c1Cl | -1% | x | x | 4% | x | x
COc1ccc(OC)c(NC(=O)c2nc(S(=O)(=O)Cc3ccc(F)cc3)ncc2Cl)c1 | -24% | x | x | -11% | x | x
COc1ccc(-c2cc(C(=O)OCC(=O)NC3CC3)c3ccccc3n2)cc1OC | x | u | x | x | -1% | x
O=c1cccccc1NN=C1CCCCC1 | x | u | 12% | 12µM* | 17% | 10%
CCCCc1ccc(NC(=O)Nc2cnccn2)cc1 | x | u | -8% | u | 6% | 24%
Cc1cc(C)cc(Oc2ccc(N)cc2)c1 | 13µM* | 26% | 1% | -8% | 22% | -1%
CCOC(=O)Cc1csc(NC(=O)Nc2cccc(Cl)c2)n1 | -40% | -19% | 0% | 5.4µM* | 0% | -3%
CCOC(=O)c1sc(NC(=O)Nc2ccc(F)cc2)nc1C | 1.3µM* | u | 1.6µM* | 1.5µM* | u | 1.3µM*
CCN1CCN(Cc2ccc(NC(=O)c3cc(NC(=O)c4nccnc4N)cc(OC)c3)cc2C(F)(F)F)CC1 | x | -17% | 0% | 13µM* | -6% | -3%

Bioassay records as filed in PubChem BioAssay.
